Source: PubChem
DT40 TDP1 no CPT = qHTS for Inhibitors of human tyrosyl-DNA phosphodiesterase 1 (TDP1): qHTS in cells in absence of CPT; DT40 Tdp1-/- hTDP1 cells, no CPT, ATP luminescence, 48 h; Potency, µM (top dose mostly 46.2 µM), hits mostly inhibitors; 15% of 420,000 active; also: nearly all actives have a fitted effect of over 55% in size
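Cells were dispensed at 400 per well, compounds added by pin tool, plates incubated ≥48 hr at 37 °C, then CellTiter-Glo added for 30 min at room temperature before luminescence reading. Line: DT40 Tdp1-/- complemented with hTDP1; camptothecin omitted.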
ALOX12 inh = blocks human arachidonate 12S-lipoxygenase; 1.1% of 580,000 active; purified 12hLO, xylenol orange hydroperoxide absorbance; Potency, µM (doses to about 108 µM), actives largely listed as inhibitors; P18054; AID 1671190
Target sequence (P18054 whole entry, looked up): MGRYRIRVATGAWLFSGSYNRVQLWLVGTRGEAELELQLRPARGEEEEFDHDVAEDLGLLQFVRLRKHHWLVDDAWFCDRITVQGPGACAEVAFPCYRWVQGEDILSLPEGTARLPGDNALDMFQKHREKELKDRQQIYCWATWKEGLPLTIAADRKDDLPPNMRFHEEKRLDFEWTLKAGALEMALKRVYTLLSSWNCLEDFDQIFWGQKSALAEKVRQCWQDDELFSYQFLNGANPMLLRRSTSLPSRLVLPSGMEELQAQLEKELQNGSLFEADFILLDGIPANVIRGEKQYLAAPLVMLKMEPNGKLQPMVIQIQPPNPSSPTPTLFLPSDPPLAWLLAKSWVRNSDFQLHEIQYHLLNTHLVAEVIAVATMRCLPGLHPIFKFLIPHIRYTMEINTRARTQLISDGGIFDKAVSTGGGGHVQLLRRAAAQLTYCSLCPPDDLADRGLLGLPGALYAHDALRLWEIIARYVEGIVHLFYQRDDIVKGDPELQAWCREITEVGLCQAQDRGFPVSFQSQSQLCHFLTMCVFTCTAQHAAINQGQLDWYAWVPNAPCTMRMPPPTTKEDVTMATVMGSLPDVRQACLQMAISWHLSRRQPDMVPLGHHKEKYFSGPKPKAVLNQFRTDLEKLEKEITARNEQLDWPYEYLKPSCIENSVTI
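Hydroperoxide product was detected by ferrous iron/xylenol orange as the 573 to 405 nm absorbance ratio. Arachidonic acid at 40 uM (final) was turned over for 30 min at room temperature by 150 nM human 12hLO, pH 7.0 Hepes buffer, after 15 min compound preincubation.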
IL-1B inflam inh = inflammasome signaling inhibition, IL-1 beta readout; AID 743279; activity change, % at 57.5 µM; THP-1 LPS/ATP IL-1B secretion, AlphaLISA, 16 h; hits give low values; 4.7% of 360,000 active; in the data active = activity change below about -50%; inconclusive = mostly about -30% to -49%
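Secreted IL-1B measured by AlphaLISA bead assay after 16 h compound exposure of THP-1 cells; compounds (final up to 57.5 uM) added 1 h before LPS (250 ng/mL) and ATP (1.25 mM) stimulation; lower signal means less secretion.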
HT1080-NT tox = kills 2HG-producing HT-1080-NT fibrosarcoma cells | HT-1080-NT fibrosarcoma viability, CellTiter-Glo ATP luminescence, 48 h | Potency, µM (top dose mostly 46.1 µM), hits mostly cytotoxic | 1.6% of 360,000 active | AID 686970;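 also: NT is the 2HG producing partner of a matched IDH1 knockdown line; nearly all actives have a fitted effect of over 55% in size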
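Read-out is CellTiter-Glo luminescence after 10 minutes at room temperature, following 48 hours' compound treatment of HT-1080-NT cells (750 cells/well, RPMI, 5% FBS, 37 degrees C).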
HT1080 IDH1KD tx = kills HT-1080 cells with IDH1 knockdown. 2% of 360,000 active. AID 686971. Potency, µM (titrated, usually from 46.1 µM), hits mostly cytotoxic. HT-1080 IDH1 knockdown viability, ATP luminescence, 48 h
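CellTiter-Glo luminescence after 48 h compound exposure at 37 degrees C of IDH1-knockdown HT-1080 cells in 5% FBS RPMI. %Activity scaled between DMSO wells and cell-free media wells, with curves fitted and assigned curve classes.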
DT40 TDP1 CPT = DT40-hTDP1 cell growth loss with CPT. chicken DT40 Tdp1-/-;hTDP1 cells + 20 nM CPT, ATP luminescence, 48 h. Potency, µM (top dose mostly 46.2 µM), hits mostly inhibitors. 12% of 420,000 active; also: nearly all actives have a fitted effect of over 55% in size
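Chicken DT40 Tdp1-/- cells complemented with human TDP1, 400 cells/well, exposed to compounds plus 20 nM camptothecin for at least 48 h at 37 C; viability read as ATP content by CellTiter-Glo luminescence.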
Hits are given with their value; . = inactive; ? = inconclusive; / = not tested or not shown; [ ] = another dose, or the depositor's remark. The entries come from a sample that favours hits as a whole. Unless noted, calls follow the shape of the dose curve; as a rule, active = well fitted curve in the direction sought with a large enough effect; inconclusive = small, poorly fitted or top-dose-only effect, or another doubt; inactive = no such curve, though single readings can be large; an effect the other way counts as inactive or inconclusive.

SMILES	DT40 TDP1 no CPT	ALOX12 inh	IL-1B inflam inh	HT1080-NT tox	HT1080 IDH1KD tx	DT40 TDP1 CPT
NC(Cc1ccc(Cl)cc1)c1csc(Nc2ccc(C(=O)NCCCO)cn2)n1 (stereo unspecified)	?	.	.	15µM	?	?
Cc1ccccc1Nc1ccc(S(=O)(=O)N2CCOCC2)cc1[N+](=O)[O-]	?	.	?	.	.	?
COc1cc(-c2nc(-c3ccc(NC(=O)c4ccc(Br)o4)cc3)no2)cc(OC)c1OC	16µM	.	.	?	?	13µM
Cc1ccc(-c2nc3cccnc3s2)cc1NS(C)(=O)=O	21µM	.	.	.	.	?
CSc1ccccc1OCc1cc(C(=O)N(C)Cc2ccc3nsnc3c2)no1	.	.	.	.	.	?
CC(C)CNC(=O)CCNC(=O)c1ccccc1	/	.	/	/	/	/
CCN1C(C(=O)c2ccccc2)=C(OC(=O)c2ccccc2OC)c2ccccc2S1(=O)=O	3.3µM	.	/	/	/	4.6µM
O=S(=O)(Nc1nnc(-c2ccccc2)s1)c1ccc(Cl)cc1	16µM	?	.	.	.	?
COc1ccc2[nH]c(C(=O)NCC(=O)Nc3ccc4c(c3)OCCO4)cc2c1OC	/	.	/	/	/	/
NC(=O)N/N=C/c1c(O)ccc2oc3c(c12)CCCC3	?	.	-98.0	.	.	?
COc1ccc(CNc2ncnc3ccc(-c4ccc(N(C)C)cc4)cc23)c(OC)c1	?	.	/	/	/	23µM
CCn1c2ccccc2c2cc(CN3CCN(Cc4ccc(Br)cc4)CC3)ccc21	15µM	?	/	/	/	18µM
O=C(Nc1cccc(-c2nc3ccccc3o2)c1)c1cccnc1	20.6µM	.	.	.	.	?
COc1ccc(CC(N)c2csc(NC(=O)c3cc(C(C)(C)C)oc3C)n2)cc1 (stereo unspecified)	?	?	-57	21µM	21µM	23µM
COCCNC(=O)C1COC2(CCN(C(=O)c3ccc(F)cc3)CC2)N1C(=O)c1cccc(OC)c1 (stereo unspecified)	/	.	/	/	/	/
Cc1ccc(NC(=O)c2ccc3ccccc3n2)cc1S(=O)(=O)N(C)C	12µM	.	.	.	.	?
O=C(NCCc1csc2nc(-c3ccccc3F)nn12)c1ccco1	.	.	/	/	/	.
S=C(NCC1CC1)N/N=C/c1ccccc1Cl	23µM	?	.	.	.	?
CCCC(=O)N(Cc1cc2cc(OC)ccc2[nH]c1=O)c1ccccc1OC	?	.	.	.	.	15µM
Cc1nc(-c2ccc(Cl)cc2)sc1C(=O)N1CCCC(C(=O)O)C1 (stereo unspecified)	/	.	/	/	/	/
CC(C)(C)c1ccc(C(=O)OCc2c(Cl)cccc2Cl)cc1	/	.	/	/	/	/
CCOc1ccccc1Oc1coc2cc(OCc3cc(C)ccc3C)ccc2c1=O	/	.	/	/	/	/
CC1(C)C(=O)Nc2ccccc2N1C(=O)Cn1ncc(Cl)c(Cl)c1=O	23µM	.	-99	.	.	23µM
Cc1cc(Cl)ccc1NC(=O)NC1CCN(S(=O)(=O)c2ccc(F)cc2)CC1	?	.	.	.	.	23.1µM
OC[C@@H]1CN(Cc2ccccc2)C[C@H](n2cnc3c(NC4CC4)ncnc32)O1	.	.	.	.	.	.
SMILES	DT40 TDP1 no CPT	ALOX12 inh	IL-1B inflam inh	HT1080-NT tox	HT1080 IDH1KD tx	DT40 TDP1 CPT
CCS(=O)(=O)N1CCN(Cc2c[nH]c3ccccc23)CC1	.	?	.	.	.	?
OC(CNCCc1ccc(C(F)(F)F)cc1)COc1cccc2ccccc12 (stereo unspecified)	?	?	-62.6	.	.	?
COc1ccc(Cn2c(C3CCN(C(=O)c4ccc(F)c(Cl)c4)CC3)n[nH]c2=O)cc1	/	.	/	/	/	/
O=c1[nH]c(=O)n(Cc2ccco2)c2nccc(-c3ccc(-c4ccccc4)cc3)c12	/	.	/	/	/	/
O=C(/C=C/c1ccccc1)NC(NC(=S)Nc1ccc(Cl)cc1)C(Cl)(Cl)Cl (stereo unspecified)	5.2µM	?	?	?	18µM	16µM
CC(C)c1ccc(N2C(=S)N[C@H]3[C@@H](O)[C@H](O)C[C@@H](C(=O)N(C)Cc4ccccc4)[C@H]32)cc1	/	.	/	/	/	/
COc1ccccc1-c1cncnc1Nc1ccc(F)cc1	.	?	/	/	/	.
